# Source: PubChem BioAssay (EPA / NIEHS)
# Results filed as inconclusive are left out. Active and inactive are the calls of the source. How the source made its calls, unless noted: active means hit-call score of the fitted dose curve at least 0.9, where 1 is the maximum; inactive means score below 0.9.
# Tests used:
# [1] = target: X-box-binding protein 1 (Homo sapiens) (UniProt P17861); experiment: ATG_Xbp1_CIS: Attagene CIS-FACTORIAL HepG2 Assay for human X-box Binding Protein 1 (XBP1) (AID 2282972); settings: HepG2 XBP1 cis-element reporter, Attagene multiplex; actives raise or lower the signal
# In short: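 Read-out: fluorescent reporter mRNA fragments resolved by capillary electrophoresis after RT-PCR. Human HepG2 liver cells carried transfected cis-promoter reporter units and were exposed to chemicals for 24 hours. Gain or loss of signal fitted relative to DMSO baseline.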
# [2] = target: Estrogen-related receptor gamma (Homo sapiens) (UniProt P62508); experiment: ATG_ERRg_TRANS: Attagene TRANS-FACTORIAL HepG2 Assay for human Estrogen-Related Receptor gamma (ERRg) (AID 2282977; active means hit-call score of the fitted dose curve at least 0.9, where 1 is the maximum;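 further: hits increase reporter signal over DMSO so potencies reflect activators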); settings: HepG2 Attagene TRANS reporter, ERRg transactivation
# In short: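 Exogenous NR-Gal4 chimera activity was assessed in HepG2 cells bearing transfected GAL4-UAS reporters. After 24 h dosing, total RNA underwent RT-PCR, fluorescent primer extension and HpaI digestion before capillary electrophoresis, with gain of signal scored against DMSO.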
# [3] = target: Glucocorticoid receptor (Homo sapiens) (UniProt P04150); experiment: ATG_GR_TRANS: Attagene TRANS-FACTORIAL HepG2 Assay for human Glucocorticoid Receptor (GR) (AID 2282978; active means hit-call score of the fitted dose curve at least 0.9, where 1 is the maximum;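 further: activators score as hits since higher reporter transcript over DMSO is fitted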); settings: HepG2 Attagene TRANS GR reporter, mRNA transcription
# In short: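 In this trans-factorial format, exogenous NR-GAL4 chimeric proteins in transfected HepG2 cells regulate GAL4-UAS reporter transcription. After 24 h treatment, reporter mRNA induction relative to DMSO is read by RT-PCR and capillary electrophoresis.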
# [4] = target: Bile acid receptor (Homo sapiens) (UniProt Q96RI1); experiment: ATG_FXR_TRANS: Attagene TRANS-FACTORIAL HepG2 Assay for Farnesoid X Receptor (FXR) (AID 2282979; active means hit-call score of the fitted dose curve at least 0.9, where 1 is the maximum;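 further: hits raise reporter mRNA above DMSO so AC50 marks FXR activation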); settings: HepG2 Attagene TRANS FXR-GAL4 reporter transcription
# In short: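 HepG2 cells were transiently transfected with GAL4-UAS reporters driven by chimeric NR-Gal4 proteins and dosed for 24 h. Reporter mRNA was quantified by RT-PCR, fluorescent labelling, HpaI digestion and capillary electrophoresis, with gain of signal scored versus DMSO.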
# [5] = target: Oxysterols receptor LXR-alpha (Homo sapiens) (UniProt Q13133); experiment: ATG_LXRa_TRANS: Attagene TRANS-FACTORIAL HepG2 Assay for human Liver X Receptor alpha (LXRa) (AID 2282980; active means hit-call score of the fitted dose curve at least 0.9, where 1 is the maximum); settings: HepG2 Attagene TRANS reporter, LXRa transactivation
# In short: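 HepG2 cells transiently transfected with GAL4-UAS reporter units for chimeric NR-Gal4 proteins, exposed to chemicals for 24 h. Reporter mRNA quantified by RT-PCR and capillary electrophoresis; gain of signal fitted relative to DMSO.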
# [6] = target: Oxysterols receptor LXR-beta (Homo sapiens) (UniProt P55055); experiment: ATG_LXRb_TRANS: Attagene TRANS-FACTORIAL HepG2 Assay for human Liver X Receptor beta (LXRb) (AID 2282981; active means hit-call score of the fitted dose curve at least 0.9, where 1 is the maximum); settings: HepG2 Attagene TRANS GAL4-LXRb reporter, mRNA
# In short: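 Readout: fluorescent reporter mRNA fragments resolved by capillary electrophoresis after RT-PCR. System: transiently transfected human HepG2, exogenous LXRb-Gal4 chimera driving GAL4-UAS reporter, 24 h dosing. Activity fitted upward against DMSO baseline.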
# [7] = ATG_M_06_TRANS: Attagene TRANS-FACTORIAL HepG2 Assay for M06 Transcription Factor (Internal Marker) (AID 2282983; active means hit-call score of the fitted dose curve at least 0.9, where 1 is the maximum;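 further: reporter transcript level by RT-PCR then capillary electrophoresis fluorescence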); settings: HepG2 Attagene TRANS M06 internal marker reporter
# In short: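 mRNA levels of a reporter transcript, quantified as FAM fluorescence on capillary electrophoresis, served as readout. HepG2 cells expressing exogenous GAL4-chimera reporter constructs were exposed for 24 h. Gain of signal over DMSO was evaluated.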
# [8] = target: Transcriptional activator Myb (Homo sapiens) (UniProt P10242); experiment: ATG_Myb_CIS: Attagene CIS-FACTORIAL HepG2 Assay for human Myeloblastosis (Myb) Proto-Oncogene Transcription Factor (AID 2282986); settings: HepG2 Attagene CIS-FACTORIAL Myb reporter transcription; actives raise or lower the signal
# In short: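 Steps: transfect HepG2 with cis-regulated reporter units; dose with chemical for 24 h; isolate RNA, reverse-transcribe, PCR-amplify and FAM-label reporter sequences; digest with HpaI; resolve by capillary electrophoresis. Activity fitted in both directions relative to DMSO.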
# [9] = target: Nuclear respiratory factor 1 (Homo sapiens) (UniProt Q16656); experiment: ATG_NRF1_CIS: Attagene CIS-FACTORIAL HepG2 Assay for human Nuclear Respiratory Factor 1 (NRF1) Orphan Gene (AID 2282987); settings: HepG2 NRF1 cis-element reporter, Attagene multiplex; actives raise or lower the signal
# In short: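 Fluorescence intensity of labelled reporter cDNA fragments, resolved by capillary electrophoresis, served as readout for NRF1 cis-element activity. Transiently transfected HepG2 cells were dosed for 24 hours; activity in either direction was fitted against DMSO negative control.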
# [10] = ATG_NFI_CIS: Attagene CIS-FACTORIAL HepG2 Assay for human Nuclear Factor I (NFI) (AID 2282989); settings: HepG2 cis-regulatory reporter, NFI response element transcription; actives raise or lower the signal
# In short: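 Cells: human liver HepG2, transiently transfected with promoter-regulated reporter transcription units. Exposure 24 h. Detection: fluorescent RT-PCR products separated by capillary electrophoresis, normalised to DMSO negative control.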
# [11] = target: Myc proto-oncogene protein (Homo sapiens) (UniProt P01106); experiment: ATG_Myc_CIS: Attagene CIS-FACTORIAL HepG2 Assay for human Myelocytomatosis (Myc) Proto-Oncogene Transcription Factor (AID 2282990); settings: HepG2, Attagene cis-reporter transcription factor activity; actives raise or lower the signal
# In short: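 Fluorescence intensity of reporter-specific cDNA fragments, separated by capillary electrophoresis, gives the signal. Transfected HepG2 cells carrying cis-promoter reporter constructs are incubated with compound for 24 h; DMSO serves as baseline.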
# [12] = ATG_NF_kB_CIS: Attagene CIS-FACTORIAL HepG2 Assay for human Nuclear Factor Kappa B (NF-kB) (AID 2282991); settings: HepG2 Attagene cis-factorial NF-kB reporter mRNA; actives raise or lower the signal
# In short: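 Endogenous transcription factor activity in HepG2 was captured via cis-regulated reporter constructs; after 24 h dosing, reporter mRNA was reverse-transcribed, amplified, fluorescently labelled and sized by capillary electrophoresis, with activity fitted bidirectionally relative to DMSO.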
# [13] = ATG_NRF2_ARE_CIS: Attagene CIS-FACTORIAL HepG2 Assay for human Nuclear Factor Erythroid 2 Related Factor 2 (NFR2) response to Antioxidant Response Elements (ARE) (AID 2282992); settings: HepG2 Attagene ARE/NRF2 reporter, transcription factor activity; actives raise or lower the signal;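 on AC50: reporter mRNA level measured by RT-PCR and capillary electrophoresis fluorescence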
# In short: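 Readout: reporter mRNA quantified by RT-PCR plus FAM-labelled primer extension, HpaI digestion and capillary electrophoresis, 24 h after dosing transfected HepG2 cells. Gain or loss of signal is fitted bidirectionally against DMSO baseline.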
# [14] = target: Hepatocyte nuclear factor 4-alpha (Homo sapiens) (UniProt P41235); experiment: ATG_HNF4a_TRANS: Attagene TRANS-FACTORIAL HepG2 Assay for human Hepatocyte Nuclear Factor 4 alpha (HNF4a) (AID 2282982; active means hit-call score of the fitted dose curve at least 0.9, where 1 is the maximum); settings: HepG2 HNF4a transactivation reporter, mRNA readout
# In short: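 Transient MRTU transfection of HepG2, 24 h dosing. Readout: reporter mRNA via RT-PCR + capillary electrophoresis, fluorescence; activity fit upward relative to DMSO control.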
# [15] = target: Nuclear receptor subfamily 4 group A member 2 (Homo sapiens) (UniProt P43354); experiment: ATG_NURR1_TRANS: Attagene TRANS-FACTORIAL HepG2 Assay for human Nuclear Receptor Related Protein 1 (NURR1) (AID 2282985; active means hit-call score of the fitted dose curve at least 0.9, where 1 is the maximum); settings: HepG2 Attagene TRANS reporter, mRNA readout
# In short: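 Read-out: reporter mRNA induction by RT-PCR plus capillary electrophoresis with fluorescence detection, after 24 h dosing of transfected HepG2 cells. Exogenous NR-Gal4 chimera activity drives GAL4-UAS reporter; activity fitted upward versus DMSO.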
# [16] = ATG_GAL4_TRANS: Attagene TRANS-FACTORIAL HepG2 Assay for GAL4 (Internal Marker) (AID 2282976; active means hit-call score of the fitted dose curve at least 0.9, where 1 is the maximum); settings: HepG2 Attagene TRANS GAL4 internal marker reporter
# In short: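 Background-control readout: GAL4-UAS reporter transcript in transiently transfected HepG2 cells after 24 h compound exposure. Measured by RT-PCR, 6-FAM primer extension, HpaI digest and capillary electrophoresis; gain-of-signal fit versus DMSO.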
# [17] = ATG_M_32_TRANS: Attagene TRANS-FACTORIAL HepG2 Assay for M32 Transcription Factor (Internal Marker) (AID 2282984; active means hit-call score of the fitted dose curve at least 0.9, where 1 is the maximum); settings: HepG2 Attagene TRANS M32 internal marker reporter
# In short: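 Read-out: fluorescent reporter cDNA fragments resolved by capillary electrophoresis after RT-PCR of total RNA. Transfected HepG2 cells were exposed to chemical for 24 h. Activity scored in the positive direction relative to DMSO.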
# Nuclear respiratory factor 1 (Homo sapiens), sequence (Q16656 whole entry, looked up, the tested form may be a part): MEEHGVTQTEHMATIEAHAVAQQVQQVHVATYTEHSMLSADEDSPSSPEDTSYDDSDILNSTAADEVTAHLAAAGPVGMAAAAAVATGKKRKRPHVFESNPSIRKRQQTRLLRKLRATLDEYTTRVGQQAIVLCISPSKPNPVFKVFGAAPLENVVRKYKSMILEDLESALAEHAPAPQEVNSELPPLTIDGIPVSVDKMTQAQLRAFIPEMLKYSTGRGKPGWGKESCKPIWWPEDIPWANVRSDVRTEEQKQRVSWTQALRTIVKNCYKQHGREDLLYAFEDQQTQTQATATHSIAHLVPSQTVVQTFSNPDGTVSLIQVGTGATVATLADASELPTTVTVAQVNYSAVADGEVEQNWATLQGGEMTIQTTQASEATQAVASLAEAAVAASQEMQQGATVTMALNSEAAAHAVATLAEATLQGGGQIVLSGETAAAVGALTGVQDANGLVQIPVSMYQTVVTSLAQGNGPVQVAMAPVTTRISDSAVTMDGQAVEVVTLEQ
# Oxysterols receptor LXR-alpha (Homo sapiens), sequence (Q13133 whole entry, looked up, the tested form may be a part): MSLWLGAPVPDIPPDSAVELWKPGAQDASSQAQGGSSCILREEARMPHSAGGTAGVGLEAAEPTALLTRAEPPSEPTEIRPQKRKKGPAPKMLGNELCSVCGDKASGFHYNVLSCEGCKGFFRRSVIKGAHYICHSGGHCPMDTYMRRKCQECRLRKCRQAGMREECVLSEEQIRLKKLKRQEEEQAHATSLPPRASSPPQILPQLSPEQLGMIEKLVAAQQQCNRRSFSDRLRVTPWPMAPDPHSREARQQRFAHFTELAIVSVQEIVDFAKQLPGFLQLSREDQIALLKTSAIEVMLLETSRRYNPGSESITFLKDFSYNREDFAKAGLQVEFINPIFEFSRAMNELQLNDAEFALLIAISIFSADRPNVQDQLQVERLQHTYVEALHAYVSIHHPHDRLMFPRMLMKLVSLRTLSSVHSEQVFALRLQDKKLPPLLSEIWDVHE
# Hepatocyte nuclear factor 4-alpha (Homo sapiens), sequence (P41235 whole entry, looked up): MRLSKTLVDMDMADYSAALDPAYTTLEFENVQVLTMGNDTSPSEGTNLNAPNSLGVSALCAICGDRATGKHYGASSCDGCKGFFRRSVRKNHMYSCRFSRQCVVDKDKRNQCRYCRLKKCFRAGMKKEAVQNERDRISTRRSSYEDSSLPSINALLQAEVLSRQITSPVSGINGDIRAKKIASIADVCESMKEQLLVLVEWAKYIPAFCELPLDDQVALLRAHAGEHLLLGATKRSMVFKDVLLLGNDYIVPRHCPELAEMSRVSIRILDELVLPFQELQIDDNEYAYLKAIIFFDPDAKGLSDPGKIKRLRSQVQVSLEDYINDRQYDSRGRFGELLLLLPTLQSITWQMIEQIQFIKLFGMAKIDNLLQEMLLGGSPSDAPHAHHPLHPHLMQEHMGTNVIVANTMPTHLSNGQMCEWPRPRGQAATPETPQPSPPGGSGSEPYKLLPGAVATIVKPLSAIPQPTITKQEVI
# Oxysterols receptor LXR-beta (Homo sapiens), sequence (P55055 whole entry, looked up, the tested form may be a part): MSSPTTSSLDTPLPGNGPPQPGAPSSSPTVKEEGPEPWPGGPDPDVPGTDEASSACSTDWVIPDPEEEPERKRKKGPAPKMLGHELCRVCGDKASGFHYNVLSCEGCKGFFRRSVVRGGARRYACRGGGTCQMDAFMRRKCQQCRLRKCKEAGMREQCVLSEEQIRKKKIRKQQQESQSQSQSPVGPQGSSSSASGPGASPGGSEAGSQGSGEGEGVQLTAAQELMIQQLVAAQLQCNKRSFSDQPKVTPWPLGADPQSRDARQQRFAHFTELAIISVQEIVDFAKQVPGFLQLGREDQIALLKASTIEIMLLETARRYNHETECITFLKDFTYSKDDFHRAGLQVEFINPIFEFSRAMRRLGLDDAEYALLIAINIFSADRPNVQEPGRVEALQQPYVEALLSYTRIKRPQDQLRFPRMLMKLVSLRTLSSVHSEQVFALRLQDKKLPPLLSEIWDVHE
# Bile acid receptor (Homo sapiens), sequence (Q96RI1 whole entry, looked up, the tested form may be a part): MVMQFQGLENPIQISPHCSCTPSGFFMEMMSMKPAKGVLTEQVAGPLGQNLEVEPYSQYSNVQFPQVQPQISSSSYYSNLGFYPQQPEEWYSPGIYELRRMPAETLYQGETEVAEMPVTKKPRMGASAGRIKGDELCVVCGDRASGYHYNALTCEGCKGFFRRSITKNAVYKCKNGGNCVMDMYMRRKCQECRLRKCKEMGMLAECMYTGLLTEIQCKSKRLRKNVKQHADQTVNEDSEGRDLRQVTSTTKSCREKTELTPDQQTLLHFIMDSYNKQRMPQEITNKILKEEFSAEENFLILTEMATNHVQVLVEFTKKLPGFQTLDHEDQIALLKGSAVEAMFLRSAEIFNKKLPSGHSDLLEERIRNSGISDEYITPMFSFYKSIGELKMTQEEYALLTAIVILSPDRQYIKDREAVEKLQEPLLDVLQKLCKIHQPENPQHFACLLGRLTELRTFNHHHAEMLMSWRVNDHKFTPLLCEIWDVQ
# Myc proto-oncogene protein (Homo sapiens), sequence (P01106 whole entry, looked up, the tested form may be a part): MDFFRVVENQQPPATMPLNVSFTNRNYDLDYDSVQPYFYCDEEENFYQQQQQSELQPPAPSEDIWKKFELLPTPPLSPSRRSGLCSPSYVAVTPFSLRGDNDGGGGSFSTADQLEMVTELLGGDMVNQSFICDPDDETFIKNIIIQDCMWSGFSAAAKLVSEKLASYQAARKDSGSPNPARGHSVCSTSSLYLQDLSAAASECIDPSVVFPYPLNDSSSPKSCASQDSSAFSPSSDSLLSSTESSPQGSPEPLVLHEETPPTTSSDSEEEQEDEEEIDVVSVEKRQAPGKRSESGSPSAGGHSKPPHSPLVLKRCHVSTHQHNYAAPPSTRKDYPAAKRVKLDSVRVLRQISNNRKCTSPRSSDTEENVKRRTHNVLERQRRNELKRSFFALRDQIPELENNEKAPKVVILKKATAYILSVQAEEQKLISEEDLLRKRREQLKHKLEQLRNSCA
# Estrogen-related receptor gamma (Homo sapiens), sequence (P62508 whole entry, looked up, the tested form may be a part): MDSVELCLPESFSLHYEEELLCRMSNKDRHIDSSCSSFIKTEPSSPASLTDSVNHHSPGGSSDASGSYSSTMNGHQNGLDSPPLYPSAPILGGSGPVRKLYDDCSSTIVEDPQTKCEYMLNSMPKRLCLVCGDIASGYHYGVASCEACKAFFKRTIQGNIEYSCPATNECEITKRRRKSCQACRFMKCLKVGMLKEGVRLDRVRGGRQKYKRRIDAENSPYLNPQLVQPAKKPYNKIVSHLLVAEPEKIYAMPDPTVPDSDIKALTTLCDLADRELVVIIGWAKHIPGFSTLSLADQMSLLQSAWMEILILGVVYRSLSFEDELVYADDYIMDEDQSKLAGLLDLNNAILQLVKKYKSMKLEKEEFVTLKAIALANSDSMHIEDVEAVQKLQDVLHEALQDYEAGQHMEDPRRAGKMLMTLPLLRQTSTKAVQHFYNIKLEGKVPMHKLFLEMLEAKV
# Glucocorticoid receptor (Homo sapiens), sequence (P04150 whole entry, looked up, the tested form may be a part): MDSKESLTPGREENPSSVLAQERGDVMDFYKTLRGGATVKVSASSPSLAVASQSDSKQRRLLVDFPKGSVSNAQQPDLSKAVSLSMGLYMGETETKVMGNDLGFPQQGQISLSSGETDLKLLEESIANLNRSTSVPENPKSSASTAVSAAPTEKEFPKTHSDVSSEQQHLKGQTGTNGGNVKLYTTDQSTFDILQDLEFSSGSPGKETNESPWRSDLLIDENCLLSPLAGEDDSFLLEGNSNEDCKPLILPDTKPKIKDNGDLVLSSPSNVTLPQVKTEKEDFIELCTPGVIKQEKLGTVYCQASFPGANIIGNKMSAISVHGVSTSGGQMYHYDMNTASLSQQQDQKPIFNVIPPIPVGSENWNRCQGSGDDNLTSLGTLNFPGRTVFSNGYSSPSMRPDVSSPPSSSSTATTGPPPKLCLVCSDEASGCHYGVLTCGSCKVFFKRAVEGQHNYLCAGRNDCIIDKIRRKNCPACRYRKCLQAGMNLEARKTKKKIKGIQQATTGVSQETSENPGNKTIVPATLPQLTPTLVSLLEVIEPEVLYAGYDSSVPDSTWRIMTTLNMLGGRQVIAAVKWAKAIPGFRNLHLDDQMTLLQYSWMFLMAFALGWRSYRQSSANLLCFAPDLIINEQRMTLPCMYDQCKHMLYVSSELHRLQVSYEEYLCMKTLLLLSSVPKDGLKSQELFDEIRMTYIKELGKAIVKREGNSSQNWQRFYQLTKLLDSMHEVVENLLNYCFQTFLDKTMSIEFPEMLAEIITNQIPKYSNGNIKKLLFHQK
# Nuclear receptor subfamily 4 group A member 2 (Homo sapiens), sequence (P43354 whole entry, looked up, the tested form may be a part): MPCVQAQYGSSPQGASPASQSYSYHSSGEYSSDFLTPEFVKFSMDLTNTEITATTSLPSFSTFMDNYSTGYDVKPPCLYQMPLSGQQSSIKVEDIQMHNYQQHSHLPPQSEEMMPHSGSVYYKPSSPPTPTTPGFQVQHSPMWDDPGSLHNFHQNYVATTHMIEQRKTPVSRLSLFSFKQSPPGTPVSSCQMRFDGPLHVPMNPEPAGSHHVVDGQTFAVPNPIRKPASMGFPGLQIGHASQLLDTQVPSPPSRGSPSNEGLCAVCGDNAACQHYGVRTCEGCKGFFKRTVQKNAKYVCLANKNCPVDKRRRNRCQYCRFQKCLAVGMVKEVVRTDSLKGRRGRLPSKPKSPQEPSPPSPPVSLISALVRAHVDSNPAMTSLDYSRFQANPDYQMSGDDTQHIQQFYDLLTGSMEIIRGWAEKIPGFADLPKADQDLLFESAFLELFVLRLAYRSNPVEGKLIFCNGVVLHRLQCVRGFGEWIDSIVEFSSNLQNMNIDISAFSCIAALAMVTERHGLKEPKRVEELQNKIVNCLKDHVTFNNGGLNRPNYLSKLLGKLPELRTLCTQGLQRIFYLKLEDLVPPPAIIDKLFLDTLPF
# X-box-binding protein 1 (Homo sapiens), sequence (P17861 whole entry, looked up, the tested form may be a part): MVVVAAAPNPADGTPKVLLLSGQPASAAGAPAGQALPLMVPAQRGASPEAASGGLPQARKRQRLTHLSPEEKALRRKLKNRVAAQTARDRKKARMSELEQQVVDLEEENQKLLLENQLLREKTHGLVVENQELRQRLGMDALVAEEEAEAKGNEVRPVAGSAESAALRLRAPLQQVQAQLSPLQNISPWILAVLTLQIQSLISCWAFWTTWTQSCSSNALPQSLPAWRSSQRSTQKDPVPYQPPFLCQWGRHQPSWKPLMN
smiles,measurement,setting,value
O=C1C=CC(=O)c2ccccc21,outcome,[1],inactive
same,outcome,[2],inactive
same,outcome,[3],inactive
same,outcome,[4],inactive
same,outcome,[5],inactive
same,outcome,[6],inactive
same,outcome,[7],inactive
same,outcome,[8],inactive
same,outcome,[9],inactive
same,outcome,[10],inactive
same,outcome,[11],inactive
same,outcome,[12],inactive
same,AC50,[13],2.23 µM (active)
[Cl][Sn]([c]1ccccc1)([c]1ccccc1)[c]1ccccc1,AC50,[1],0.242 µM (active)
same,outcome,[2],inactive
same,outcome,[6],inactive
same,AC50,[14],228 nM (active)
same,AC50,[15],6.88 nM (active)
same,AC50,[8],1.53 µM (active)
same,AC50,[9],0.216 µM (active)
same,AC50,[11],1.4 µM (active)
same,AC50,[12],0.232 µM (active)
same,AC50,[13],0.0785 µM (active)
BrCC(Br)c1ccccc1 (centres undefined),outcome,[1],inactive
same,outcome,[16],inactive
same,outcome,[3],inactive
same,outcome,[4],inactive
same,outcome,[7],inactive
same,outcome,[15],inactive
same,outcome,[8],inactive
same,outcome,[9],inactive
same,outcome,[10],inactive
same,outcome,[11],inactive
same,outcome,[12],inactive
same,outcome,[13],inactive
CC(=Cc1ccccc1)[N+](=O)[O-],AC50,[1],11.1 µM (active)
same,outcome,[2],inactive
same,outcome,[14],inactive
same,outcome,[7],inactive
same,outcome,[15],inactive
same,outcome,[8],inactive
same,AC50,[9],17.2 µM (active)
same,AC50,[11],18.6 µM (active)
same,AC50,[12],11.1 µM (active)
same,AC50,[13],2.61 µM (active)
C=CC(=O)NC(C)(C)CC(C)=O,outcome,[1],inactive
same,outcome,[16],inactive
same,outcome,[5],inactive
same,outcome,[14],inactive
same,outcome,[7],inactive
same,outcome,[17],inactive
same,outcome,[8],inactive
same,outcome,[9],inactive
same,outcome,[11],inactive
same,outcome,[13],inactive
O=S(=O)(c1ccc(Cl)cc1)c1cc(Cl)c(Cl)cc1Cl,outcome,[1],inactive
same,outcome,[16],inactive
same,outcome,[3],inactive
same,outcome,[4],inactive
same,outcome,[7],inactive
same,outcome,[9],inactive
same,outcome,[10],inactive
same,outcome,[11],inactive
same,outcome,[12],inactive
same,AC50,[13],10.4 µM (active)
CCN(CCO)CCO,outcome,[1],inactive
same,outcome,[16],inactive
same,outcome,[3],inactive
same,outcome,[6],inactive
same,outcome,[7],inactive
same,outcome,[15],inactive
same,outcome,[8],inactive
same,outcome,[9],inactive
same,outcome,[10],inactive
same,outcome,[11],inactive
same,outcome,[12],inactive
same,outcome,[13],inactive
CC(C)CC(C)(c1ccc(O)cc1)c1ccc(O)cc1,AC50,[1],8.52 µM (active)
same,outcome,[3],inactive
same,AC50,[4],7.12 µM (active)
same,outcome,[6],inactive
same,outcome,[15],inactive
same,outcome,[8],inactive
same,outcome,[9],inactive
same,AC50,[10],16.9 µM (active)
same,outcome,[11],inactive
same,outcome,[12],inactive
C#CCO,outcome,[1],inactive
same,outcome,[16],inactive
same,outcome,[6],inactive
same,outcome,[8],inactive
same,outcome,[9],inactive
same,outcome,[10],inactive
same,outcome,[11],inactive
same,outcome,[13],inactive
N#CS,outcome,[1],inactive
same,outcome,[16],inactive
same,outcome,[3],inactive
same,outcome,[5],inactive
same,outcome,[6],inactive
same,outcome,[14],inactive
same,outcome,[9],inactive
same,outcome,[10],inactive
same,outcome,[11],inactive
CC(=O)C(F)(F)C(F)(F)F,outcome,[1],inactive
same,outcome,[16],inactive
same,outcome,[3],inactive
same,outcome,[4],inactive
same,outcome,[14],inactive
same,outcome,[7],inactive
same,outcome,[8],inactive
same,outcome,[9],inactive
same,outcome,[10],inactive
same,outcome,[11],inactive
